# Results reported in PubChem BioAssay AID1654 (Sanford-Burnham Center for Chemical Genomics, 2009).
# Out of some 290,000 compounds screened, about 1,500 (0.52%) were called active. No stated cut-off is given here; in the data, active means inhibition above about 50%; inactive means the rest. This excerpt belongs to a sample that is enriched for actives.
# Target: Dual specificity protein phosphatase 3 (Homo sapiens) (UniProt P51452)
# Assay: inhibition of human DUSP3 activity – biochemical, absorbance, uHTS, primary screen (AID 1654)
# [1] = recombinant VHR phosphatase, pNPP absorbance, at 13.3 µM, stronger effect = higher value
# Chain of Dual specificity protein phosphatase 3 (Homo sapiens) (P51452 whole entry, looked up): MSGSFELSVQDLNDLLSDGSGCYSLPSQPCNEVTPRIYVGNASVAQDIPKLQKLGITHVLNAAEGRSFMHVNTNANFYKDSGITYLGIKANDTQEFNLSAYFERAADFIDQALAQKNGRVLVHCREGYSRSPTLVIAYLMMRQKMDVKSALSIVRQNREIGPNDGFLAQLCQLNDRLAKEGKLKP
compound,measurement,setting,value
Cc1cccc(C)c1NC(=O)C(Cl)C(=O)c1ccccc1 (stereo unspecified),inhibition,[1],0% (inactive)
Nc1nnnn1CC(=O)N/N=C/c1ccc(-c2cccc(Cl)c2)o1,inhibition,[1],5.3% (inactive)
O=C(Cn1nnc(-c2ccccc2)n1)N/N=C/c1ccc(-c2ccc(Cl)cc2)o1,inhibition,[1],50.8% (active)
Cc1[nH]c2ccccc2c1/C=N\NC(=O)Cn1nnc(-c2ccccc2)n1,inhibition,[1],-6.7% (inactive)
Cc1ccc(-c2nc(CS(=O)(=O)CC(=O)NCc3ccc4c(c3)OCO4)c(C)o2)cc1,inhibition,[1],9.7% (inactive)
CN1C2CCC1/C(=C\c1ccccc1Cl)C(=O)/C2=C\c1ccccc1Cl,inhibition,[1],-0.2% (inactive)
CCc1ccc(/C=C2\SC(N3CCOCC3)=NC2=O)cc1,inhibition,[1],19.9% (inactive)
Cc1ccsc1/C=C1\SC(N2CCOCC2)=NC1=O,inhibition,[1],51% (active)
Cc1ccc(N2CCN(C3=NC(=O)/C(=C\c4cccs4)S3)CC2)cc1,inhibition,[1],-10.9% (inactive)
O=[N+]([O-])c1cc(C(F)(F)F)ccc1NCCc1ccncc1,inhibition,[1],-7.6% (inactive)
Cc1cc(C)n2nc(SCC(N)=O)nc2n1,inhibition,[1],24.2% (inactive)
Cc1cc(C)n2nc(CNS(=O)(=O)c3c(F)c(F)c(F)c(F)c3F)nc2n1,inhibition,[1],51.3% (active)
Cc1cc(C)n2nc(C(=O)NC(C)(C)C)nc2n1,inhibition,[1],38.4% (inactive)
CCOC(=O)c1c(C)[nH]c(C2=NNC(=NC(C)COC)SC2)c1C (stereo unspecified),inhibition,[1],8.2% (inactive)
Cc1ccc2oc(C(=O)N3CCN(C)C[C@@H]3C(C)C)c(C)c2c1,inhibition,"recombinant VHR phosphatase, pNPP absorbance; at 13.3 µM; stronger effect = higher value",80.7% (inactive)
same,inhibition,"recombinant VHR phosphatase, pNPP absorbance; measured here: average of confirmation repeats; at 13.3 µM; stronger effect = higher value",-20.8%
Cc1ccccc1OCC(=O)NNC(=O)c1cc(S(=O)(=O)N(C)C)ccc1N1CCCC1,inhibition,[1],-23.3% (inactive)
COCCNC(=O)c1ccc(S(=O)(=O)c2ccc(Cl)cc2)c(NC(C)=O)c1,inhibition,[1],13.8% (inactive)
COCCNC(=O)c1snc2ccc(Cl)cc12,inhibition,[1],50% (active)
COCCNC(=O)c1ccc2c(c1)ncn2-c1ccc(C)c(Cl)c1,inhibition,[1],5.8% (inactive)
Cc1ccc(C(=O)O/N=C(\N)c2ccccn2)cc1Cl,inhibition,[1],11.4% (inactive)
CC1CCN(S(=O)(=O)c2ccc(S(=O)(=O)NCc3cccnc3)cc2)CC1,inhibition,[1],40% (inactive)
O=S(=O)(NCc1cccnc1)c1ccc(Cl)nc1,inhibition,[1],50.3% (active)
O=S(=O)(NCc1cccnc1)c1ccc(Br)s1,inhibition,[1],35.9% (inactive)
Cc1ccc(NC(=O)CN(C)C(=O)COC(=O)C(C)(C)Oc2ccc(Cl)cc2)cc1,inhibition,[1],-4.4% (inactive)
CC(=O)OCCN(CCCn1c(-c2ccncc2)nc2ccccc21)c1nc(-c2ccc(C)cc2)cs1,inhibition,[1],9.5% (inactive)
COc1ccc(C(CCN(Cc2ccc(OC)c(OC)c2)C(=O)CCl)c2ccccc2)cc1 (stereo unspecified),inhibition,[1],0.4% (inactive)
Cc1ccc2c(c1)C(c1ccccc1)N(C(=O)c1ccc(F)cc1)CC(=O)N2 (stereo unspecified),inhibition,[1],23.9% (inactive)
CCOc1ccccc1/C=N/NC(=O)CNC(=O)COc1ccccc1,inhibition,[1],26.2% (inactive)
Cc1ccc(/C=N/NC(=O)CSc2ccccn2)o1,inhibition,[1],-2.8% (inactive)
Cc1ccc(/C=N/NC(=O)CNC(=O)COc2ccccc2)o1,inhibition,[1],52.9% (active)
CCOc1ccc(C(C(=O)NCCOC)N(CCOC)C(=O)CCC(=O)Nc2ccccn2)cc1 (stereo unspecified),inhibition,[1],36.3% (inactive)
CN(C(=O)c1ccccc1)c1nccnc1C#N,inhibition,[1],25% (inactive)
COc1ccc(NC(=O)c2cc([N+](=O)[O-])ccc2NC(=O)CNC2CCCCC2C)c(OC)c1 (stereo unspecified),inhibition,[1],12.5% (inactive)
COc1ccc(N(CC(=O)N2CCOCC2)S(=O)(=O)c2ccccc2)cc1Cl,inhibition,[1],18.1% (inactive)
COc1cc(C(=O)N2CCN(C3CCC(C)CC3)CC2)cc(OC)c1OC (stereo unspecified),inhibition,[1],16.6% (inactive)
CC(=O)c1cccc(NC(=O)C2CCCN2S(=O)(=O)c2cccc3nsnc23)c1 (stereo unspecified),inhibition,[1],54.2% (active)
Cc1c(C(=O)O)nnn1-c1nonc1N,inhibition,[1],17.9% (inactive)
CC(=O)c1cccc(NC(=O)C2CCCN(S(=O)(=O)c3cccc4nonc34)C2)c1 (stereo unspecified),inhibition,[1],50.4% (active)
CCOC(=O)c1nc(N)sc1C(=O)OCC,inhibition,[1],50.8% (active)
COc1ccc(S(=O)(=O)N2CCC(C(=O)N3CCc4ccccc4C3)CC2)cc1OC,inhibition,[1],11.7% (inactive)
Cc1c(C(=O)NCCCc2ccccc2)cccc1[N+](=O)[O-],inhibition,[1],22.5% (inactive)
COc1ccccc1S(=O)(=O)c1c(C)cc(C)[nH]c1=O,inhibition,[1],8.8% (inactive)
Cc1ccc(NC(=S)N(CCCN2CCC(C)CC2)Cc2ccco2)cc1,inhibition,[1],53.6% (active)
CCOc1cccc(-c2nnc(SCC(=O)NC3CC3)n2C)c1,inhibition,[1],24% (inactive)
CC(=O)N[C@@H](C)C(=O)N1CCC(n2nccc2NC(=O)CCCc2ccccc2)CC1,inhibition,[1],10.4% (inactive)
CCN(CC)c1ccc(NC(=O)CCc2nnc3ccc(N4CCCCC4)nn23)c(C)c1,inhibition,[1],56.7% (active)
Cc1cc(N2C(=O)C(O)=C(C(=O)c3ccc(C)o3)C2c2ccc(OCc3ccccc3)cc2)no1 (stereo unspecified),inhibition,[1],12.3% (inactive)
CCOc1ccc(-n2c(SCC(=O)Nc3ccc(OC)cc3)nc3sc4c(c3c2=O)CCN(C)C4)cc1,inhibition,[1],5.3% (inactive)
Cc1ccc(NC(=S)N(Cc2ccco2)C(C)c2cccs2)cc1 (stereo unspecified),inhibition,[1],20.7% (inactive)
Cc1cc(C)c(S(=O)(=O)N(C)CC(=O)NCC2CCCO2)c(C)c1 (stereo unspecified),inhibition,[1],20.6% (inactive)
CCN(CC)c1ccc(/C=N/NC(=O)CNC(=O)c2cccs2)cc1,inhibition,[1],10.2% (inactive)
Cc1ccc(CS(=O)(=O)CCC(=O)NCc2ccc(F)cc2)cc1,inhibition,[1],57.9% (active)
O=C(C(NS(=O)(=O)c1cccc2nsnc12)c1ccccc1)N1CCN(c2ccccc2)CC1 (stereo unspecified),inhibition,[1],-12.8% (inactive)
CC(=O)N1CCN(CC(=O)Nc2ccc(C)c(F)c2)CC1,inhibition,[1],0.1% (inactive)
O=C(N1CCCCC1)N1CCN(C(=O)N2CCCCC2)CC1,inhibition,[1],17.7% (inactive)
CCC(=O)Nc1ccc(-c2ccc(N3CCCCC3)nn2)cc1,inhibition,[1],-19.8% (inactive)
O=C(Nc1cc(-c2nc3ncccc3o2)ccc1Cl)c1ccco1,inhibition,[1],24% (inactive)
O=C(/C=C/Nc1ccc(S(=O)(=O)Nc2cnc3ccccc3n2)cc1)c1cccnc1,inhibition,[1],16.5% (inactive)
COC(=O)c1c(C)[nH]c(C(=O)/C=C/c2ccc(Cl)cc2)c1C,inhibition,[1],-0.3% (inactive)
CCN1CCN(C2CCCCC2NS(=O)(=O)c2ccc(Cl)cc2)CC1 (stereo unspecified),inhibition,[1],11.4% (inactive)
CCOc1ccc2c(c1)c(=O)c(S(=O)(=O)c1ccc(C)cc1)cn2CC,inhibition,[1],52.5% (active)
O=c1c2c(-c3ccccc3)ccnc2[nH]n1-c1ccccc1,inhibition,[1],55.5% (active)
CCc1ccc(N2CC(C(=O)N3CCCCCC3)CC2=O)cc1 (stereo unspecified),inhibition,[1],30.7% (inactive)
CC(C)c1ccc2c(c1)c(SC(C)(C)C)c(CC(C)(C)C(=O)O)n2Cc1ccc(Cl)cc1,inhibition,[1],-1.6% (inactive)
Cc1ccc(CS(=O)(=O)CCC(=O)NC2CC2)cc1,inhibition,[1],9.9% (inactive)
COc1cc(S(=O)(=O)N2CCN=C2c2ccccc2)ccc1Cl,inhibition,[1],47.5% (inactive)
COc1cccc(CNCc2ccc3c(c2)OCO3)c1,inhibition,[1],3.6% (inactive)
CCn1c(=O)c(=O)n(CC)c2cc(S(=O)(=O)N3CCc4ccccc43)ccc21,inhibition,[1],50.3% (active)
CN(C(=O)C1CCN(c2ncnc3c2nc2n3CCCCC2)CC1)C1CCCCC1,inhibition,[1],21.1% (inactive)
Cc1ccc(OCC(=O)OC(C)CN(C)Cc2ccccc2)cc1 (stereo unspecified),inhibition,[1],-3.9% (inactive)
Cc1cc(C)cc(N(CCC#N)C(=O)CN2C(=O)NC3(CCCC3)C2=O)c1,inhibition,[1],-12.4% (inactive)
COc1ccc(-c2cc(C(=O)n3cnc4ccccc43)c3ccccc3n2)cc1,inhibition,[1],51.6% (active)
Cc1cc(/C=C2\SC(=O)N(C)C2=O)c(C)n1-c1cccc(C(=O)O)c1,inhibition,[1],15.5% (inactive)
CCc1ccc(OCC(=O)OC(C)C(=O)NC2CC2)cc1 (stereo unspecified),inhibition,[1],5% (inactive)
COc1ccc(NC(=O)Cn2c(-c3ccc(OC)cc3)cn(-c3ccc(C)cc3)c2=O)cc1,inhibition,[1],6.2% (inactive)
O=S(=O)(c1ccc2c(c1)OCCO2)N1CCc2ccccc21,inhibition,[1],13.6% (inactive)
N=c1oc2ccccc2cc1C(=O)NCc1ccccc1,inhibition,[1],-2.5% (inactive)
Cc1c(CC(=O)N2CCN(C(=O)C3COc4ccccc4O3)CC2)c(=O)oc2c(O)c(O)ccc12 (stereo unspecified),inhibition,[1],9.7% (inactive)
CCOc1c(Br)cc(/C=C2\C(=O)N(CCC#N)N=C2C)cc1OC,inhibition,[1],0.9% (inactive)
CCc1nnc(NC(=O)c2cccc(S(=O)(=O)N(C)c3ccc(OC)cc3)c2)s1,inhibition,[1],13.9% (inactive)
Cc1ccc(C2C3=C(Nc4[nH]n(-c5ccccc5)c(=O)c42)c2ccccc2C3=O)cc1 (stereo unspecified),inhibition,[1],1.7% (inactive)
O=C1CCC(C(=O)N2CCCCO2)CN1Cc1cccc(C(F)(F)F)c1 (stereo unspecified),inhibition,[1],23.9% (inactive)
CCn1nnnc1SCC(=O)Nc1ccc(N(C)C)cc1,inhibition,[1],54.4% (active)
Cc1ccc(-c2ccnc3[nH]n(-c4ccccc4)c(=O)c23)cc1,inhibition,[1],60% (active)
Cc1c(Cl)cccc1NC(=S)NCC(O)c1ccccc1 (stereo unspecified),inhibition,[1],2.3% (inactive)
CSc1ncccc1C(=O)OCc1ccc(Br)cc1,inhibition,[1],58.3% (active)
CN(C)CCCn1c(SCc2ccc(Cl)cc2)nnc1-c1ccncc1,inhibition,[1],24% (inactive)
Cc1ccc(CSc2nnc(-c3cnccn3)n2C)cc1,inhibition,[1],21.3% (inactive)
CC(=O)N1CCCc2cc(S(=O)(=O)N3CCCC(C(=O)NCc4ccc(Cl)cc4)C3)ccc21 (stereo unspecified),inhibition,[1],5.3% (inactive)
Cc1c(CC(=O)NCCCCCC(=O)O)c(=O)oc2cc3occ(-c4ccccc4)c3cc12,inhibition,[1],-11% (inactive)
C#CC(CCN1CCCCC1)(OC)c1ccccc1 (stereo unspecified),inhibition,[1],5.2% (inactive)
Cc1cc(C)nc(SC2CCCCC2NS(=O)(=O)c2ccc(Cl)cc2)n1 (stereo unspecified),inhibition,[1],1.5% (inactive)
Cc1c(CCC(=O)O)c(=O)oc2cc(OCc3ccc(Br)cc3)ccc12,inhibition,[1],2.4% (inactive)
COc1cc(NC(=S)N2CCCC(C)C2)c(OC)cc1Cl (stereo unspecified),inhibition,[1],10.6% (inactive)
CCCCOP(=O)(c1ccc(N(C)C)cc1)C(O)c1cc(OC)ccc1OC (stereo unspecified),inhibition,[1],6.1% (inactive)
